Screening results deposited in PubChem by National Center for Advancing Translational Sciences (NCATS).
HTT-AS act = activates huntingtin-antisense promoter activity; HEK293 HTT-AS promoter firefly luciferase reporter, 24 h; response scale: percent change from vehicle, -100% = no light; Potency, µM (doses to about 57.5 µM), usual class: activators; 0.24% of 48,000 active; further: nearly all actives have a fitted effect of over 55% in size
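Firefly luciferase readout (Dual-Glo, 10 min RT) after 24 h, 37 °C compound exposure (final up to 57.5 uM) of HEK293 reporter cells cultured 24 h beforehand; PTC124 at 50 uM final as control inhibitor; activity scaled vehicle 0%, zero RLU -100%.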
HTT prom inh = inhibits huntingtin promoter activity; Potency, µM (highest dose often 57.5 µM), actives largely listed as inhibitors; HEK293 HTT promoter firefly luciferase reporter, 24 h; AID 1508623; 0.93% of 48,000 active; further: nearly all actives have a fitted effect of over 50% in size
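Quantitative HTS used concentration series of up to 57.5 uM final on HEK293 luciferase reporter cells, 24 h at 37 degrees C. Readout was Dual-Glo firefly luminescence.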
S16 viability = S16 Schwann cell cytotoxicity; AID 1508642; 0.48% of 43,000 active; Potency, µM (series often up to 57.5 µM), actives largely listed as cytotoxic; S16 Pmp22-F2sN Schwann cells viability, CellTiter-Glo, 24 h; further: nearly all actives have a fitted effect of over 65% in size
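Seed 500-1,000 S16 Pmp22-F2sN cells per well in phenol-red-free DMEM with 10% heat-inactivated FBS; pin-add 23 nL compound; incubate 24 h at 37C; add CellTiter-Glo, wait 15 min protected from light; read luminescence.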
mTORC1 inh = reduces mTORC1 signaling in Tsc2 and p53 null MEF cells; 0.78% of 44,000 active; AID 493208; Potency, µM (highest dose often 38.3 µM), most hits filed as inhibitors; Tsc2-/- p53-/- MEF, phospho-rpS6 immunofluorescence/PI, 24 h; further: nearly all actives have a fitted effect of over 50% in size
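Tsc2-/-, p53-/- MEFs (empty-vector stable line) in DMEM + 10% FBS were treated with compounds 24 h at 37 degree Celsius, fixed, and immunostained for phospho-rpS6 (Alexa-488) with propidium iodide counterstain. Laser-scanning cytometry gave % positive cells, normalized against 7.5 nM rapamycin and DMSO.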
PMP22 txn prim = modulates PMP22 transcription in S16 Schwann cells; S16 Pmp22-F2sN Schwann cells (luciferase reporters placed in the Pmp22 gene), FLuc/NLuc coincidence luminescence, 24 h; Potency, µM (highest dose often 57.5 µM), hits mostly inhibitors; 2% of 43,000 active; AID 1508649; active means clear falling dose curves in both reporters; inconclusive means both reporters move, but less clearly or upward; inactive means either reporter flat; the % is the NLuc reporter signal
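Transcriptional readout in edited S16(c9) cells: two luciferases reported from the Pmp22 locus, measured in turn after 24 h compound incubation.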
FH mod = Identification of activators of human fumarate hydratase by quantitative high-throughput screening; FH coupled MDH/diaphorase resazurin fluorescence, 15 min; Potency, µM (titrated, usually from 79.9 µM), usual class: inhibitors; 0.22% of 54,000 active; AID 1347055, 2019; further: the screen sought activators but most active calls are inhibition curves; nearly all actives have a fitted effect of over 45% in size
Target sequence (P07954 whole entry, looked up): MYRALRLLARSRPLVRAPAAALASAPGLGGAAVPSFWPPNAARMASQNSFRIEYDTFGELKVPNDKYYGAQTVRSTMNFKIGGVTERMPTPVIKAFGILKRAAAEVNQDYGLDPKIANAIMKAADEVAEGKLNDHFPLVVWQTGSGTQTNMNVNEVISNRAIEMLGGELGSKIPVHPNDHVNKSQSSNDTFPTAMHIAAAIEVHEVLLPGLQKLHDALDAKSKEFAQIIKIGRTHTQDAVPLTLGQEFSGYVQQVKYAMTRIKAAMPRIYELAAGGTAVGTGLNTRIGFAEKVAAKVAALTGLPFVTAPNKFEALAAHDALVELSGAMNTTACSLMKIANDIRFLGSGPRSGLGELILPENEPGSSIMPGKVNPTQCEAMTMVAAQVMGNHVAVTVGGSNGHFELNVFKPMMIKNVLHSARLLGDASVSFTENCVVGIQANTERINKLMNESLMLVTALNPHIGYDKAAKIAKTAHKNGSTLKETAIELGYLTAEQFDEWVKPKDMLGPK
Numbers stand for hits; n = inactive; u = inconclusive; x = no result shown. The list is not random: actives were taken first. Their share in the collection is about 3.3%. Unless noted, the call rests on the fitted dose curve; in most records, active means well fitted curve in the direction sought with a large enough effect; inconclusive means small, poorly fitted or top-dose-only effect, or another doubt; inactive means no such curve, though single readings can be large; an effect the other way counts as inactive or inconclusive.

SMILES	HTT-AS act	HTT prom inh	S16 viability	mTORC1 inh	PMP22 txn prim	FH mod
CC[C@@H](C)[C@H]1C(=O)O[C@H](C(C)C)C(=O)N(C)[C@@H](C(C)C)C(=O)O[C@H](C(C)C)C(=O)N(C)[C@@H](C(C)C)C(=O)O[C@H](CC(C)C)C(=O)N1C	x	x	x	x	x	n
NC(=O)C1CCN(c2ncnc3c2cnn3-c2cccc(Cl)c2)CC1	n	4.5µM	n	n	n	n
C=C1CC2(C(=O)O)CC1CCC2C1(C)CCCC2(C)C(=O)OC(O)C21 (centres undefined)	x	x	x	x	x	n
O=C(NCCN1CCC(n2c(=O)[nH]c3ccccc32)CC1)c1cc2cc(F)ccc2[nH]1	x	x	x	x	x	n
CCS(=O)(=O)c1ncc(Cl)c(C(=O)N2CCN(c3cccc(Cl)c3)CC2)n1	n	u	4.5µM	2.6µM	u	n
COc1ccc(CNC(=O)C(=O)NCC(c2cccnc2)N2CCN(c3ccccc3)CC2)cc1 (centres undefined)	n	13µM	n	n	u	n
CC(C)(C)Oc1ccc(OCC2Cc3ccccc3CN2C(=O)c2cccc3ccccc23)cc1 (centres undefined)	x	x	x	x	x	n
COc1ccc(C2OCC3C(c4cc(OC)c5c(c4)OCO5)OCC23)cc1OC (centres undefined)	x	x	x	x	x	n
Cc1c2cnn(-c3ccccc3)c(=O)c2c(C)n1C(C)C(=O)NCc1cccc(Br)c1 (centres undefined)	n	u	n	n	u	n
COc1ccc(CCNC(=O)C(=O)NCC(c2cccnc2)N2CCN(c3ccccc3)CC2)cc1 (centres undefined)	n	13µM	u	u	u	n
COc1ccc2oc(=O)c(C(=O)Nc3cccc(C(=O)O)c3)cc2c1	u	3.98µM	n	n	n	n
Cc1ccc2nc(-c3cc(NC(=O)COc4ccc(C)c(C)c4)ccc3Cl)oc2c1	2.5µM	n	n	n	n	n
Cc1ccc(NC(=O)CSc2ccc(-c3ccccn3)nn2)cc1F	n	n	n	15µM	n	n
CCOc1ccc(NC(=O)c2ccc(F)c(S(=O)(=O)N(CC)Cc3ccccc3)c2)cc1	n	2µM	n	n	u	n
CC(C#N)C(C)O[C@@H]1O[C@H](CO)[C@@H](O)[C@H](O)[C@H]1O (some centres undefined)	x	x	x	x	x	n
CC1CCc2onc(C(=O)N3CCN(c4cccc(Cl)c4)CC3)c2C1 (centres undefined)	n	u	n	n	u	n
COc1ccc(/C=C/C(=O)O[C@@H]2[C@@H](O)[C@H](C)O[C@@H](OC3C4C=COC(O[C@@H]5O[C@H](CO)[C@@H](O)[C@H](O)[C@H]5O)C4C4(CO)OC34)[C@@H]2O)cc1OC (some centres undefined)	x	x	x	x	x	n
Cc1cc(N2CCOCC2)ccc1Nc1nc(NC2CCCCC2)c2[nH]cnc2n1	x	x	x	x	x	n
COCc1oc2ccc(NS(=O)(=O)c3ccc(C)cc3)cc2c1C(=O)OC	n	u	n	u	7.13µM	n
COc1ccc([C@H]2OC[C@H]3O[C@@H](O[C@H]4[C@@H]2NC[C@@H]4O)[C@H](O)[C@H]3O)cc1	x	x	x	x	x	n
C=Cc1ccc(Cn2c(C(=O)O)c(CNCc3ccc(F)cc3)c3ccc(C)cc32)cc1	n	u	28µM	n	u	n
O=C(NCc1ccccc1)N1CCc2c(sc3c2CCCC3)C1c1ccccc1 (centres undefined)	n	u	u	n	7.81µM	n
C=CC(=O)N1CCCC(n2nc(-c3ccc(Oc4ccccc4)cc3)c3c(N)ncnc32)C1 (centres undefined)	x	x	x	x	x	n
CS(=O)(=O)c1ncc(Cl)c(C(=O)N2CCN(c3cccc(Cl)c3)CC2)n1	n	u	3.2µM	0.46µM	u	n
COc1c2c(c(C)c3c1C(=O)OC3)OC1(C)CC(O)C34OC(OC)(CC(O)C3(C)C1C2)OC4(C)C (centres undefined)	x	x	x	x	x	n
SMILES	HTT-AS act	HTT prom inh	S16 viability	mTORC1 inh	PMP22 txn prim	FH mod
CCN1C(=O)c2ccccc2Sc2ccc(NC(=O)Nc3cc(C)cc(C)c3)cc21	n	20µM	n	n	u	n
N#C/C(=C\c1ccc(-c2ccc(F)cc2F)o1)c1nc2ccccc2[nH]1	n	n	n	13µM	u	n
O=C(Cn1c(=O)n(Cc2ccccc2)c(=O)c2sc3ccccc3c21)Nc1ccccc1	n	n	n	n	u	n
CN1C(=O)c2ccccc2Sc2ccc(NC(=O)Nc3ccccc3F)cc21	n	n	n	n	u	n
Cc1ccc(Nc2nc(Nc3ccc(C)c(C)c3)nc(N3CCOCC3)n2)cc1C	n	u	u	1µM	n	n
Cc1cccc(-n2nnnc2S(C)(=O)=O)c1	n	u	5µM	0.41µM	6.7µM	n
